# Screening data from PubChem.
# An excerpt weighted towards active compounds, which were near 8.7% of everything screened.
# 12-LOX inh: inhibitors of human 12S-lipoxygenase ALOX12; P18054; purified 12hLO, xylenol orange hydroperoxide absorbance; Potency, µM (top dose mostly 108 µM), for the others: top-dose activity change, negative = inhibition, hits mostly inhibitors; hit rate 1.1% among 580,000; note: % is set by controls: 0 for no effect and ±100 for the full control effect
# Target sequence (P18054 whole entry, looked up): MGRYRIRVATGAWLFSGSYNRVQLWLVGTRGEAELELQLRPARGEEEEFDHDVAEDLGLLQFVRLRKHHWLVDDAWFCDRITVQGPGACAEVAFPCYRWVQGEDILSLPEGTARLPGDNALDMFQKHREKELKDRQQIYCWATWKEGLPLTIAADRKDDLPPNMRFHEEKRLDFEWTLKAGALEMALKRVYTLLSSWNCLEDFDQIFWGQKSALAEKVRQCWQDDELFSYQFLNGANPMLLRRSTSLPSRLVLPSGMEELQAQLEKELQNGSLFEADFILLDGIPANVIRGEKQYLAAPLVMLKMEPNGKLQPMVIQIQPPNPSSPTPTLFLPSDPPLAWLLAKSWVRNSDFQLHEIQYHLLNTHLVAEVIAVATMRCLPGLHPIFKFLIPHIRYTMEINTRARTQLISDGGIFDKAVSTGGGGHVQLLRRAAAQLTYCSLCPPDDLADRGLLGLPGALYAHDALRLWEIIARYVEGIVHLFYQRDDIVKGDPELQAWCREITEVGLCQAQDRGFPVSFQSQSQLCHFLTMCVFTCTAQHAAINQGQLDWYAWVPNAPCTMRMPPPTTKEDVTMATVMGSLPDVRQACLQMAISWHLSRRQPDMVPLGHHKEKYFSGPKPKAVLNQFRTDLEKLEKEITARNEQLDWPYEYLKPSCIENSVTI
#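 Purified human 12hLO at 150 nM in 25 mM Hepes, 0.01% Triton X-100, pH 7.0, preincubated 15 min at room temperature with compound. Reaction started with 40 uM arachidonic acid, 30 min at room temperature. Hydroperoxide measured by Fe-xylenol orange, 573/405 nm absorbance ratio.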
# Sfp inh: blocks B. subtilis Sfp PPTase activity | Q9F4F7 | Biochemical Sfp PPTase activity, qHTS | Potency, µM, inactives show largest response in the series, negative = inhibition, actives largely listed as inhibitors | hit rate 3.5% among 310,000;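 note: the enzyme is Sfp with the accession as filed and its product quenches rhodamine fluorescence; 0% = enzyme reaction without inhibitor and -100% = no enzyme wells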
#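 Compounds were incubated with enzyme (final 15 nM) for 15 min at room temperature before substrate addition started the reaction. Fluorescence at 525 nm excitation, 598 nm emission was recorded immediately and after 30 minutes.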
# JMJD2A Tudor inh: blocks the human JMJD2A Tudor domain | Potency, µM (highest dose often 114 µM), for inactives: at the highest dose activity change, negative = inhibition, actives largely listed as inhibitors | AlphaScreen JMJD2A-Tudor / H3K4me3 peptide binding | O75164 | hit rate 4.4% among 390,000 | AID 504339; note: % is set by controls: 0 for no effect and ±100 for the full control effect; nearly all actives have a fitted effect of over 50% in size
# G9a block: blocks human histone lysine methyltransferase G9a; Q96KQ7; G9a H3K9 monomethylation, AlphaScreen, 2 h; Potency, µM (doses to about 102 µM), for the others: at the top dose activity, negative = inhibition, most hits filed as inhibitors; hit rate 8.8% among 350,000; AID 504332; note: % is set by controls: 0 for no effect and ±100 for the full control effect; nearly all actives have a fitted effect of over 75% in size
#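 G9a (20 nM) preincubated 15 min RT with compounds, then 500 nM biotinylated H3K9 peptide and 20 uM SAM added; 2 h RT reaction. Monomethyl-H3K9 product detected by AlphaScreen with anti-H3K9me1 antibody, streptavidin donor and anti-rabbit IgG acceptor beads.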
# BAZ2B block: BAZ2B (human) inhibition. Q9UIF8. AlphaScreen BAZ2B-H3K14Ac peptide displacement. Potency, µM (series often up to 114 µM), for inactives: top-dose activity change, negative = inhibition, hits mostly inhibitors. hit rate 4.4% among 360,000. AID 504333; note: % is set by controls: 0 for no effect and ±100 for the full control effect; nearly all actives have a fitted effect of over 60% in size
#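 Compounds, titrated to a top concentration of 110 uM, were incubated 30 min at room temperature with preformed BAZ2B/acetyl-K14 H3 peptide complex (50 nM each). Proximity signal was measured by AlphaScreen after 20 min with beads.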
# HP1b binding inh: HP1-beta chromodomain-methylated histone interaction inhibition; P83916; hit rate 0.56% among 390,000; Potency, µM (doses to about 114 µM), for inactives: at the top dose activity change, negative = inhibition, actives largely listed as inhibitors; AID 540317; AlphaScreen HP1-beta / biotin-H3K9me3 peptide binding; note: nearly all actives have a fitted effect of over 70% in size
#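 AlphaScreen: HP1-beta (50 nM) preformed 30 min with biotin-H3(1-18)K9me3 peptide (50 nM) in PBS pH 7.4, 0.01% Tween-20. Compound added for 30 min at RT, then streptavidin donor/nickel chelate acceptor beads (10 ug/mL) for 30 min.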
# * = called active by the depositor; i = inactive; ? = inconclusive; nt = no result given; ! = not confirmed by another sample; [ ] = another dose, or the depositor's remark. Calls come from the whole dose curve; as a rule, active = well fitted curve in the direction sought with a large enough effect; inconclusive = small, poorly fitted or top-dose-only effect, or another doubt; inactive = no such curve, though single readings can be large; an effect the other way counts as inactive or inconclusive. Potency is the fitted concentration of half-maximal effect.
SMILES,12-LOX inh,Sfp inh,JMJD2A Tudor inh,G9a block,BAZ2B block,HP1b binding inh
COCCN(C(=O)COC(=O)C1CCC(C(C)(C)C)CC1)c1c(N)n(Cc2ccccc2)c(=O)[nH]c1=O (stereo not drawn),?,nt,-14.9%,31.6µM*,0.6%,20.9%
CCn1c(CCCOc2ccc(Cl)cc2C)n[nH]c1=S,17.8µM*,nt,nt,nt,nt,nt
COc1ccc(N2C(=O)/C(=C/c3ccc([N+](=O)[O-])cc3)C=C2c2ccccc2)cc1,-27.6%,7.6%,2.82µM*,nt,2.24µM*,3.16µM*
C#CCOCCOCCOCCNc1nc(N2CCN(C(=O)[C@H](CCCCN)n3cc([C@@H](N)C(C)CC)nn3)CC2)nc(N2CCN(C(=O)[C@H](Cc3cc4ccccc4[nH]3)n3cc([C@@H](N)C(C)CC)nn3)CC2)n1 (stereo partly drawn),nt,nt,50.1µM*,nt,nt,-18.9%
CN(C)c1ccc(/C=N/Nc2ccc(-n3ccnc3)nn2)cc1,22.9%,44.7µM*,?,?,17.8µM*,-0.7%
CCOc1ccccc1OCC(=O)Nc1cccc(S(=O)(=O)NC2=NCCCCC2)c1,0.1%,nt,5.7%,23.4%[12.7 µM],-5.1%,29.9%
Cc1ccc(-n2c([S-])c(C(=O)Nc3ccc(OC(F)F)cc3)[n+]3ccc(C(=O)NCCO)cc23)cc1C,?,?,-10.3%,10µM*,-37.4%,10.1%
Cc1cc(=O)[nH]c(NCCO)n1,-0.2%,22.0%,-17.4%,7.1%,-0.6%,-9.3%
CC(Sc1nnc(-c2cc3ccccc3o2)n1-c1ccccc1)C(=O)O (stereo not drawn),-7.8%,4.1%,-17.8%,8.91µM*,5.9%,29.8%
Cc1ccccc1NS(=O)(=O)c1ccc2c(c1)c(=O)n(CC(=O)N1CCCCCC1)c(=O)n2C,3.8%,nt,nt,nt,nt,nt
CCc1ccccc1NC(=O)C1C2C=CC(O2)C1C(=O)O (stereo not drawn),?,-26.7%,4.5%,35.5µM*,-5.0%,76.5%
O=C(CSc1nnc(COc2ccccc2)o1)NCCc1ccccc1,0.0%,21.3%,3.16µM*,-4.0%[59 µM],6.2%,?
CN1/C(=C\C(=O)COC(=O)c2ccc(O)c(O)c2)C(C)(C)c2ccccc21,10µM*,?,?,?,nt,-16.1%
O=C(CSc1ccc2c(c1)OCCO2)Nc1ccc(Br)cn1,?,0.7%,8.2%,44.7µM*,5.6%,57.1%
CN(C)C(CNC(=O)c1cnc(Cl)c(Cl)c1)c1ccccc1 (stereo not drawn),-17.6%,?,20µM*,?,56.2µM*,?
CN1c2cccnc2CN(CC2CCCCC2)CC[C@H]1CO,91.9%[176 µM],nt,nt,nt,nt,nt
CC1(c2ccccc2)CC(C)(C)N2C(=O)/C(=C3\SC(=S)NC3=O)c3cccc1c32 (stereo not drawn),-14.5%,-7.3%,28.2µM*,?,?,14.1µM*
COc1ccc(OCCN(C)Cc2c(O)ccc3ccccc23)cc1,?,-8.3%,?,7.08µM*,-1.0%,-8.2%
CC(C)COC(=O)C(C)Nc1n[nH]c(=S)[nH]c1=O (stereo not drawn),?,21.9%,-10.4%,-1.1%,-14.0%,49.9%
Fc1cc(Br)ccc1NC(=S)NCc1cccs1,25.1µM*,nt,nt,nt,nt,nt
Cc1ccc(NS(=O)(=O)c2cc(C(=O)Nc3cccnc3)ccc2C)cc1,?,-20.9%,?,79.4µM*,-30.3%,11.3%
CCN(CC)S(=O)(=O)c1cc(NC(=O)C2CCCN(C(=O)c3ccc(Cl)cc3)C2)ccc1C (stereo not drawn),13.3%,nt,nt,nt,nt,nt
COc1ccc(NC(=O)Cn2ccc3cc(Cl)ccc32)cc1,2.1%,nt,nt,nt,nt,nt
Cc1nn(-c2ccccc2)c(N)c1Sc1ccc([N+](=O)[O-])cc1,?,?,?,10µM*,-12.5%,?
COc1ccc(NC(=S)NC(=O)c2ccc(Br)o2)cc1,-28.2%,?,-10.3%,-48.6%,-31.4%,-0.4%
SMILES,12-LOX inh,Sfp inh,JMJD2A Tudor inh,G9a block,BAZ2B block,HP1b binding inh
O=C(CSc1n[nH]c(-c2cccnc2)n1)Nc1cccc(Cl)c1,-1.3%,9.4%,-9.2%,50.1µM*,2.3%,81.9%
CS(=O)(=O)c1ccc(O[C@H]2COCCN(Cc3ccc(-c4ccccc4)cc3)C2)cc1,8.4%,nt,nt,nt,nt,nt
Nc1nc(CN2CCOCC2)cs1,-21.8%,-13.4%,22.4µM*,23.7%[12.7 µM],1.0%,-6.3%
CN1C(=O)c2cccn2CC1CNS(=O)(=O)Cc1ccccc1F (stereo not drawn),43.3%,nt,nt,nt,nt,nt
NC(=O)NC(=O)COC(=O)c1ccc(F)cc1F,26.8%,nt,nt,nt,nt,nt
COc1cc(C(c2c(C)[nH][nH]c2=O)c2c(C)[nH][nH]c2=O)ccc1OS(=O)(=O)c1ccccc1,13.4%,-1.1%,-32.3%,22.4µM*,-26.1%,10.0%
CCN(CC)N=Nc1ccc(S(=O)(=O)N2CCSC2C(=O)O)cc1 (stereo not drawn),-31.2%,22.3%,-9.6%,9.8%,-10.0%,10.1%
Clc1ccc(-c2nnc(-c3ccccc3Cl)o2)cc1,-0.6%,70.8µM*,90.9%,184.9%,134.3%,115.3%
Cc1ccc(OCCSc2nc3ccccc3n2CC(=O)N2CCCCC2)cc1C,-1.3%,nt,-33.1%,12.6µM*,-34.9%,-1.4%
COCCSc1nnc(NC(=O)c2ccc([N+](=O)[O-])cc2)s1,-12.6%,8.7%,-19.7%,-30.3%,-20.8%,33.9%
C/C=C/c1ccc(OCC(O)CNCC(c2ccc(OC)cc2)N(C)C)c(OC)c1 (stereo not drawn),-20.0%,-24.2%,22.4µM*,?,17.8µM*,-14.9%
Cc1cc(OCc2cc(C(=O)N(C)CCCN3CCOCC3)no2)cc(C)c1Cl,-6.6%,-7.6%,89.1µM*,-3.3%,-18.0%,18.7%
CCN(CC)C(=O)NC1CC2CCCC(C1)N2Cc1ccccc1 (stereo not drawn),-12.5%,13.9%,-3.8%[57.1 µM],2.82µM*,4.6%,-10.8%
O=C(c1ccccc1Cl)N1CCC2(CC1)CCN(Cc1cccs1)c1ccccc1O2,22.3%,nt,nt,nt,nt,nt
O=C(NNC(=S)NC(=O)c1ccccc1)c1ccc(O)cc1,?,-4.0%,-17.1%,12.6µM*,5.6%,8.8%
Brc1ccc(-c2nnc(-c3ccccc3Br)o2)cc1,-0.7%,50.1µM*,15.7%,57.4%,112.1%,46.6%
Cc1c(Cl)cccc1NC(=O)CCN1CCOCC1,10.8%,-0.5%,-3.3%,39.8µM*,3.7%,32.0%
Cn1cccc1CN1CCC2(C1)C(=NC1CCCC1)NC(=O)N2c1cc(F)cc(F)c1 (stereo not drawn),2.3%[6.33 µM],nt,nt,nt,nt,nt
N#Cc1ccc(Oc2ccc(-c3nc4ccccc4nc3-c3ccccc3)cc2)cc1C#N,-1.3%,5.9%,0.0%,12.6%[59 µM],-3.1%,42.8%
CC(C)(Oc1nn(Cc2cccc(Cl)c2)c2ccccc12)C(=O)NCCCn1ccnc1,51.9%,nt,nt,nt,nt,nt
CCOC(=O)Cc1c(C)nc(N)[nH]c1=O,8.8%,20.4%,4.4%,18.3%,1.2%,8.9%
